The source made the active and inactive calls. Unless noted, the call rests on the fitted dose curve; in most records, active means well fitted curve in the direction sought with a large enough effect in the repeat runs; inconclusive means weak or mixed curves; inactive means no such curve, though single readings can be large; an effect the other way counts as inactive or inconclusive.
Legend:
[1] = qHTS assay for small molecule disruptors of the mitochondrial membrane potential - cell viability (AID 720634; calls by dose curve; further: nearly all actives have a fitted effect of over 20% in size; further: potency means the concentration at half of the fitted maximal effect)
How it was run: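 Same-well counter-screen: following the MMP dye addition, CellTiter-Glo was added to 1 hr compound-treated HepG2 cells and luminescence read after 30 min at room temperature.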

[2] = qHTS assay for small molecule disruptors of the mitochondrial membrane potential (AID 720635); further: potency means the concentration at half of the fitted maximal effect
How it was run: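 HepG2 cells exposed to compound 1 hr at 37C, then Mito-MPS dye 30 min. Ratio read of aggregate (540/590 nm) versus monomer (490/535 nm) fluorescence.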

[3] = qHTS assay to test for compound auto fluorescence at 590 nm (red) in HepG2 cells (AID 720674)
How it was run: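 Fluorescence at 590 nm emission following 540 nm excitation was recorded from HepG2 wells one hour after compound transfer, with DMSO-only wells as vehicle and Rose Bengal sodium equivalency as the scale.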

[4] = qHTS assay to test for compound auto fluorescence at 460 nm (blue) in HEK293 cells (AID 720678)
How it was run: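 After cell attachment (4-5 hr, 37C), compounds were pinned onto HEK293 monolayers in 10% dialyzed FBS medium. The blue channel (405/460 nm) was read following overnight culture. Equivalency was calculated against triamterene.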

[5] = qHTS assay to test for compound auto fluorescence at 590 nm (red) in HEK293 cell free culture (AID 720683)
How it was run: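 Cell-free wells of DMEM with 10% FBS received compound, and intrinsic fluorescence was read at excitation/emission 540/590 nm. Values expressed as equivalence to Rose Bengal sodium.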

[6] = target: Glucocorticoid receptor (Homo sapiens) (UniProt P04150); assay: qHTS assay to identify small molecule agonists of the glucocorticoid receptor (GR) signaling pathway (AID 720691; active means well fitted activation curve with a large enough effect in the signal ratio in the repeat runs, not every such curve was filed as active; inconclusive means weak or mixed curves, or effect the other way; inactive means no such curve, though single readings can be large or run the other way; the % refers to the signal ratio)
How it was run: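 A HeLa cervical cancer line expressing GR and a glucocorticoid response element-driven beta-lactamase gene is treated with compounds for 18 h; LiveBLAzer B/G FRET substrate is then applied and fluorescence read.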

[7] = qHTS assay to identify small molecule antagonists of the glucocorticoid receptor (GR) signaling pathway - cell viability counter screen (AID 720693); further: nearly all actives have a fitted effect of over 55% in size; further: potency means the concentration at half of the fitted maximal effect
[8] = qHTS assay for identifying genotoxic compounds that show differential cytotoxicity against isogenic chicken DT40 cell lines with known DNA damage response pathways - wild type cell line (AID 743012); further: nearly all actives have a fitted effect of over 60% in size; further: potency means the concentration at half of the fitted maximal effect
How it was run: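 300 wt DT40 cells/well; cpd (DMSO) pintool-transferred after ~0.5 h at 37 C/5% CO2; 40 h incubation; CellTiter-Glo added, 30 min RT; luminescence read.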

[9] = qHTS assay for identifying genotoxic compounds that show differential cytotoxicity against isogenic chicken DT40 cell lines with known DNA damage response pathways - Rev3 mutant cell line (AID 743014); further: nearly all actives have a fitted effect of over 55% in size; further: potency means the concentration at half of the fitted maximal effect
[10] = target: Estrogen receptor (Homo sapiens) (UniProt P03372); assay: qHTS assay to identify small molecule agonists of the estrogen receptor alpha (ER-alpha) signaling pathway (AID 743075; calls by dose curve;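 further: HEK293 GripTite cells with ER-alpha and UAS-driven beta-lactamase reporter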; further: potency means the concentration at half of the fitted maximal effect)
[11] = target: Estrogen receptor (Homo sapiens) (UniProt P03372); assay: qHTS assay to identify small molecule agonists of the estrogen receptor alpha (ER-alpha) signaling pathway using the BG1 cell line (AID 743079); further: nearly all actives have a fitted effect of over 20% in size; further: potency means the concentration at half of the fitted maximal effect
[12] = qHTS assay to identify small molecule antagonists of the estrogen receptor alpha (ER-alpha) signaling pathway using the BG1 cell line - cell viability counter screen (AID 743081);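 further: compound given together with 17beta-estradiol as the ER stimulus; nearly all actives have a fitted effect of over 45% in size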; further: potency means the concentration at half of the fitted maximal effect
[13] = qHTS assay to identify small molecule phospholipidosis (PLD) inducers (AID 1259344; active means well fitted curve in the direction sought with a large enough effect; inconclusive means small, poorly fitted or top-dose-only effect, or another doubt; inactive means no such curve, though single readings can be large; an effect the other way counts as inactive or inconclusive)
How it was run: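 Read-out is LipidTOX Red fluorescence (ex 595/em 615) imaged in HepG2 cells after 24 h compound exposure at 37 C, with Hoechst nuclear counterstain (ex 352/em 461) allowing per-cell normalisation.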

[14] = qHTS assay for small molecule agonists of the p53 signaling pathway (AID 651631; calls by dose curve; further: nearly all actives have a fitted effect of over 15% in size)
How it was run: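 Agonist mode screen using a stably integrated beta-lactamase gene under p53 response elements in HCT-116 cells. Compound exposure lasts 16 h at 37 °C; fluorescence intensity is measured following 2 h FRET substrate loading.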

[15] = qHTS assay for small molecule agonists of the p53 signaling pathway - cell viability (AID 651633; calls by dose curve; further: nearly all actives have a fitted effect of over 30% in size; further: potency means the concentration at half of the fitted maximal effect)
How it was run: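 p53RE-bla cells were treated with compound for 16 hours at 37 C. Cytotoxicity was then measured as CellTiter-Glo luminescence after 30 min at room temperature.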

[16] = qHTS assay to identify small molecule antagonists of the androgen receptor (AR) signaling pathway - cell viability counter screen (AID 743033; further: nearly all actives have a fitted effect of over 45% in size; further: potency means the concentration at half of the fitted maximal effect)
[17] = qHTS assay to identify small molecule antagonists of the androgen receptor (AR) signaling pathway using the MDA cell line - cell viability counter screen (AID 743041; further: nearly all actives have a fitted effect of over 45% in size; further: potency means the concentration at half of the fitted maximal effect)
How it was run: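 Cytotoxicity counter screen: MDA-kb2 AR-luc cells, compound + R1881, 16 h, 37C, 0% CO2; CellTiter-Fluor added at 15.5 h, fluorescence read after 30 min.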

[18] = target: Estrogen receptor (Homo sapiens) (UniProt P03372); assay: qHTS assay to identify small molecule antagonists of the estrogen receptor alpha (ER-alpha) signaling pathway (AID 743069; active means well fitted curve in the direction sought with a large enough effect in the signal ratio in the repeat runs, not every such curve was filed as active; inconclusive means weak or mixed curves, or effect the other way; inactive means no such curve, though single readings can be large or run the other way; the % refers to the signal ratio)
How it was run: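 Beta-lactamase FRET fluorescence is read after 2 hr at room temperature with LiveBLAzer B/G substrate. Before that, ER-alpha-bla HEK293 cells sit 4 hr after plating, then receive compound plus 17beta-estradiol and incubate 18 hr at 37C.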

[19] = qHTS assay to identify small molecule antagonists of the estrogen receptor alpha (ER-alpha) signaling pathway using the BG1 cell line (AID 743080; calls by dose curve;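 further: BG1 cells stimulated with 17beta-estradiol alongside compound; series mostly up to about 70 µM; nearly all actives have a fitted effect of over 25% in size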)
How it was run: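 Seeding, 24 h rest, compound transfer from DMSO, 17beta-estradiol addition, 21.5 h incubation, CellTiter-Fluor (30 min, 37 C), then ONE-Glo (30 min, room temperature): this sequence was run on BG1-Luc-4E2 reporter cells.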

[20] = target: Peroxisome proliferator-activated receptor gamma (Homo sapiens) (UniProt P37231); assay: qHTS assay to identify small molecule agonists of the peroxisome proliferator-activated receptor gamma (PPARg) signaling pathway (AID 743094; active means well fitted activation curve with a large enough effect in the signal ratio in the repeat runs, not every such curve was filed as active; inconclusive means weak or mixed curves, or effect the other way; inactive means no such curve, though single readings can be large or run the other way; the % refers to the signal ratio)
How it was run: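 Cell-based bla reporter, HEK293H background, PPARg-driven UAS. Pre-incubation 5 h, 37C, 5% CO2. Compound 17 h, 37C. Substrate 1 h RT; fluorescence.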

Measured: Potency

Sequence of Estrogen receptor (Homo sapiens) (P03372 whole entry, looked up): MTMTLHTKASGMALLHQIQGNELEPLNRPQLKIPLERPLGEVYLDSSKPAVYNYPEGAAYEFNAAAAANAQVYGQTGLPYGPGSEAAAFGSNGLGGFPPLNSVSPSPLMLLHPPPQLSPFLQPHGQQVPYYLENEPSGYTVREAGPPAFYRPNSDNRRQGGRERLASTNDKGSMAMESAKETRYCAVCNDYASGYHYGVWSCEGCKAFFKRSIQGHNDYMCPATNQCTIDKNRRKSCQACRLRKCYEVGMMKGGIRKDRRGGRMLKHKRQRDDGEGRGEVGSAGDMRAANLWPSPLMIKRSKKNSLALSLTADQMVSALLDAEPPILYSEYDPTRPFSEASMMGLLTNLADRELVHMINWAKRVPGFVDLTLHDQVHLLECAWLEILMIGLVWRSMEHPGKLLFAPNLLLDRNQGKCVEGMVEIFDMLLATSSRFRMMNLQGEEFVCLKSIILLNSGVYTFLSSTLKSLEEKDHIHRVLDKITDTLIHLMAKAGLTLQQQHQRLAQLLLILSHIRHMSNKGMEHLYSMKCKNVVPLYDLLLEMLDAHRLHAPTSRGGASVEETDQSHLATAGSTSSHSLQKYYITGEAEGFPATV
Sequence of Peroxisome proliferator-activated receptor gamma (Homo sapiens) (P37231 whole entry, looked up): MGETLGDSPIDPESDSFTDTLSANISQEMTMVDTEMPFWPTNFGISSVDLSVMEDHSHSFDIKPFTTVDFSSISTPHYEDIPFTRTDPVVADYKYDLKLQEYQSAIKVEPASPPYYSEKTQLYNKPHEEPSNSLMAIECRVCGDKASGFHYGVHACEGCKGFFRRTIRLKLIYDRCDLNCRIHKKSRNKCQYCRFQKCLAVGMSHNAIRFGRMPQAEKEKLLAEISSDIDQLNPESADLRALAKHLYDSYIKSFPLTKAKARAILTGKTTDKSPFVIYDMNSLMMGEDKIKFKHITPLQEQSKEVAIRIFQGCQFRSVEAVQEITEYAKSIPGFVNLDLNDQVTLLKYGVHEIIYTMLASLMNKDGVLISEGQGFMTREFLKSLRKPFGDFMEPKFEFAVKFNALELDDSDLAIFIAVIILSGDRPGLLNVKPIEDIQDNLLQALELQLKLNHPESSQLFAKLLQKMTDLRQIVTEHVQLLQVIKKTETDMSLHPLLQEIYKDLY
Sequence of Glucocorticoid receptor (Homo sapiens) (P04150 whole entry, looked up): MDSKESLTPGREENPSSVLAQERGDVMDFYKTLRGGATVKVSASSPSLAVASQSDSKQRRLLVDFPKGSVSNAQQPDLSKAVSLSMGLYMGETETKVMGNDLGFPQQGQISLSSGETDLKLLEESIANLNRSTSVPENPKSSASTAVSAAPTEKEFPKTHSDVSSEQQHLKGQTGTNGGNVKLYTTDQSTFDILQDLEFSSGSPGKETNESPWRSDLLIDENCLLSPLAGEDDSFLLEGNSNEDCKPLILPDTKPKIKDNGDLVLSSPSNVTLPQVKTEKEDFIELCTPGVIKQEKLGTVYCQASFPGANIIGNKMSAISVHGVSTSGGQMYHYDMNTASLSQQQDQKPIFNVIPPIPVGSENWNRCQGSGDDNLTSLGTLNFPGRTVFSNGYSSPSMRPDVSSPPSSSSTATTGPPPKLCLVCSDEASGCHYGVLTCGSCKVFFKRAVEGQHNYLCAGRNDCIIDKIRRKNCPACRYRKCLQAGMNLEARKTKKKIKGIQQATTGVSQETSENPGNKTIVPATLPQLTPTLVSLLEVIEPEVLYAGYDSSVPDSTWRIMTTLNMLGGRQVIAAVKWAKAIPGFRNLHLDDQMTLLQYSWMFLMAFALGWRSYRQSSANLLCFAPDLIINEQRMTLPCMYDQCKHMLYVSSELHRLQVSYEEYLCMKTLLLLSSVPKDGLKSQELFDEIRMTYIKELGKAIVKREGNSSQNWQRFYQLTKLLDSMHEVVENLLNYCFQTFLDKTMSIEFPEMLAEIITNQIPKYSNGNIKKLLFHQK

C[C@]12CC[C@H](O)C[C@H]1CC[C@@H]1[C@@H]2CC[C@]2(C)[C@@H](c3ccc(=O)oc3)C[C@H]3O[C@]132
active: [2] 2.66 µM | [7] 2.68 µM | [8] 7.5 µM | [9] 13.3 µM | [11] 0.944 µM
inactive: [1] | [3] | [4] | [5] | [6] | [10] | [12] | [13]

Cc1nnc2n1-c1ccc(Cl)cc1C(c1ccccc1Cl)=NC2
not listed: [3] | [4] | [10] | [11] | [17] | [18] | [19] | [20]
inactive: all other assays above

C/C=C(\CC)C(=O)NC(N)=O
active: [11] 29.8 µM
not listed: [4] | [9] | [16]
inactive: all other assays above

c1csc(C2(N3CCCCC3)CCCCC2)c1
not listed: [5] | [6] | [9] | [16]
inactive: all other assays above

CCNC1(c2cccs2)CCCCC1=O (configuration not stated)
not listed: [2] | [4] | [7] | [17]
inactive: all other assays above

Oc1cccc[c]1[Hg][Cl]
inactive: [3] | [4] | [5] | [13]
active: [15] 7.5 µM | [1] 13.3 µM | [2] 11.1 µM | [7] 5.35 µM | [8] 0.473 µM | [9] 0.75 µM | [16] 10.7 µM | [17] 7.5 µM | [10] 6.01 µM [inconclusive] | [12] 23.7 µM

O=C1CN=C(c2ccccc2)c2cc(Cl)ccc2N1
not listed: [4] | [7] | [8] | [9] | [12] | [16]
inactive: all other assays above

— PubChem BioAssay (Tox21)
